# Test results reported in PubChem BioAssay (NCATS).
# Inconclusive results are not listed. A number with no mark means an inactive call. Activity calls are given as the source filed them. Calls come from the whole dose curve; as a rule, active = well fitted inhibition curve with a large enough effect; inconclusive = small, poorly fitted or top-dose-only effect; inactive = flat fitted curve, though single readings scatter.
# Assays:
# [1] = tested on: PC15; assay: qHTS profiling for inhibitors of Plasmodium falciparum proliferation (AID 504749); conditions: P. falciparum in erythrocytes, SYBR Green DNA, 72 h; series mostly up to 28.7 µM
# Outline: (§1)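 SYBR Green fluorescence (ex 485 nm, em 535 nm) reports parasite DNA after 72 h compound exposure of infected red cells at 0.3% parasitemia, 2.5% hematocrit; signal normalized to 0.29 uM artemisinin and vehicle wells.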
# [2] = tested on: PC26; assay: as above; conditions: P. falciparum in erythrocytes, SYBR Green DNA, 72 h; series mostly up to 28.7 µM
# Outline: as §1
# [3] = tested on: PC49; assay: as above; conditions: P. falciparum in erythrocytes, SYBR Green DNA, 72 h; series mostly up to 28.7 µM
# Outline: as §1
# [4] = tested on: SC27B; assay: as above; conditions: P. falciparum in erythrocytes, SYBR Green DNA, 72 h; series mostly up to 28.7 µM
# Outline: as §1
# [5] = tested on: TAB109; assay: as above; conditions: P. falciparum in erythrocytes, SYBR Green DNA, 72 h; series mostly up to 28.7 µM
# Outline: as §1
# [6] = tested on: TAB113; assay: as above; conditions: P. falciparum in erythrocytes, SYBR Green DNA, 72 h; series mostly up to 28.7 µM
# Outline: as §1
# [7] = tested on: TAB165; assay: as above; conditions: P. falciparum in erythrocytes, SYBR Green DNA, 72 h; series mostly up to 28.7 µM
# Outline: as §1
# [8] = tested on: W2; assay: as above; conditions: P. falciparum in erythrocytes, SYBR Green DNA, 72 h; series mostly up to 28.7 µM
# Outline: as §1
# [9] = tested on: CRL-7250; assay: Cytotoxic Profiling of Annotated Libraries Using Quantitative High-Throughput Screening (AID 1296008); conditions: Five cell lines viability, CellTiter-Glo ATP luminescence, 48-72 h; max response: stronger effect = lower value; for max response: % is set by controls: 0 for no effect and ±100 for the full control effect
# Outline: (§2)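 Cells exposed to compounds for 48 or 72 hr at 37 degrees Celsius. Viability read as ATP-coupled luminescence with CellTiter-Glo after 10 min at room temperature.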
# [10] = tested on: HaCat; assay: as above; conditions: Five cell lines viability, CellTiter-Glo ATP luminescence, 48-72 h; max response: stronger effect = lower value
# Outline: as §2
# [11] = tested on: KB-3-1; assay: as above; conditions: Five cell lines viability, CellTiter-Glo ATP luminescence, 48-72 h; max response: stronger effect = lower value
# Outline: as §2
# [12] = tested on: NIH3T3; assay: as above; conditions: Five cell lines viability, CellTiter-Glo ATP luminescence, 48-72 h; max response: stronger effect = lower value
# Outline: as §2
# [13] = tested on: MCC-13; assay: qHTS assay to identify novel small-molecules to repurpose for Merkel cell carcinoma treatment (AID 1296009); conditions: MCC and control cell lines, CellTiter-Glo viability, 72 h; series mostly up to 46 µM
# Outline: (§3)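 CellTiter-Glo luminescence after 72 hr compound exposure at 37 degree celsius gave cell viability. Libraries NPC and MIPE were run as 8- and 11-point dose responses; RLUs normalized to DMSO (negative) and no-cell (cytotoxicity) controls.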
# [14] = tested on: MCC-26; assay: as above; conditions: MCC and control cell lines, CellTiter-Glo viability, 72 h; series mostly up to 46 µM
# Outline: as §3
# [15] = tested on: MKL-1; assay: as above; conditions: MCC and control cell lines, CellTiter-Glo viability, 72 h; series mostly up to 46 µM
# Outline: as §3
# [16] = tested on: MKL-2; assay: as above; conditions: MCC and control cell lines, CellTiter-Glo viability, 72 h; series mostly up to 46 µM
# Outline: as §3
# [17] = tested on: HEK293; assay: Cytotoxic Profiling of Annotated Libraries Using Quantitative High-Throughput Screening (AID 1296008); conditions: Five cell lines viability, CellTiter-Glo ATP luminescence, 48-72 h; max response: stronger effect = lower value; for max response: % is set by controls: 0 for no effect and ±100 for the full control effect
# Outline: as §2
# Note: nearly all actives have a fitted effect of over 60% in size.
# Potency is the fitted concentration of half-maximal effect.
structure (smiles),measurement,setting,value
CC(=O)Oc1ccc(C(c2ccc(OC(C)=O)cc2)c2ccccn2)cc1,Potency,[1],inactive
same,Potency,[2],inactive
same,Potency,[3],7.08 µM (active)
same,Potency,[4],inactive
same,Potency,[5],inactive
same,Potency,[6],inactive
same,Potency,[7],inactive
same,Potency,[8],inactive
same,max response,[9],-7.93%
same,max response,[10],-0.175%
same,max response,[11],-5.6%
same,max response,[12],-2.66%
same,Potency,[13],inactive
same,Potency,[14],inactive
same,Potency,[15],inactive
same,Potency,[16],inactive
CN(C/C=C/c1ccccc1)Cc1cccc2ccccc12,Potency,[9],26.6 µM (active)
same,Potency,[10],21.1 µM (active)
same,max response,[11],4.5%
same,Potency,[13],inactive
same,Potency,[14],inactive
same,Potency,[15],inactive
same,Potency,[16],inactive
CCCCCCC[N+](CC)(CC)CCCCc1ccc(Cl)cc1,Potency,[1],1.58 µM (active)
same,Potency,[2],2.03 µM (active)
same,Potency,[3],3.16 µM (active)
same,Potency,[4],2.82 µM (active)
same,Potency,[5],2 µM (active)
same,Potency,[6],2.24 µM (active)
same,Potency,[7],2 µM (active)
same,Potency,[8],1.61 µM (active)
same,Potency,[9],7.5 µM (active)
same,Potency,[17],6.68 µM (active)
same,Potency,[13],inactive
same,Potency,[14],inactive
same,Potency,[15],0.596 µM (active)
same,Potency,[16],0.237 µM (active)
COc1cccc2c1C(=O)c1c(O)c3c(c(O)c1C2=O)C[C@@](O)(C(C)=O)C[C@@H]3O[C@H]1C[C@H](N)[C@H](O)[C@H](C)O1,Potency,[1],10 µM (active)
same,Potency,[2],5.36 µM (active)
same,Potency,[3],7.08 µM (active)
same,Potency,[4],5.01 µM (active)
same,Potency,[5],3.55 µM (active)
same,Potency,[6],5.01 µM (active)
same,Potency,[7],2.24 µM (active)
same,Potency,[8],1.35 µM (active)
same,Potency,[9],0.075 µM (active)
same,Potency,[17],0.0473 µM (active)
same,Potency,[12],0.133 µM (active)
same,Potency,[13],1.06 µM (active)
same,Potency,[14],944 nM (active)
same,Potency,[15],0.0237 µM (active)
same,Potency,[16],0.0106 µM (active)
CCCCC(CC)CN=C(N)NC(N)=NCCCCCCN=C(N)NC(N)=NCC(CC)CCCC (stereo unspecified),Potency,[1],2.82 µM (active)
same,Potency,[2],1.51 µM (active)
same,Potency,[3],2.24 µM (active)
same,Potency,[4],2 µM (active)
same,Potency,[5],1.12 µM (active)
same,Potency,[6],1.78 µM (active)
same,Potency,[7],1.26 µM (active)
same,Potency,[8],1.07 µM (active)
same,Potency,[9],7.5 µM (active)
same,Potency,[17],2.99 µM (active)
same,Potency,[10],6.68 µM (active)
same,Potency,[13],10.6 µM (active)
same,Potency,[15],1.33 µM (active)
same,Potency,[16],1.88 µM (active)
C[n+]1c2cc(N)ccc2cc2ccc(N)cc21 (tested in a mixture with another compound),Potency,[9],6.68 µM (active)
same,Potency,[17],3.35 µM (active)
same,Potency,[13],11.9 µM (active)
same,Potency,[15],2.99 µM (active)
same,Potency,[16],0.75 µM (active)
C/C=C(/C(=C/C)c1ccc(O)cc1)c1ccc(O)cc1,max response,[9],1.03%
same,max response,[10],-0.716%
same,max response,[11],-11.5%
same,Potency,[13],inactive
same,Potency,[14],inactive
same,Potency,[15],inactive
same,Potency,[16],inactive
COC1=CC(=O)C[C@@H](C)[C@]12Oc1c(Cl)c(OC)cc(OC)c1C2=O,Potency,[1],inactive
same,Potency,[2],inactive
same,Potency,[3],inactive
same,Potency,[4],inactive
same,Potency,[5],inactive
same,Potency,[6],inactive
same,Potency,[7],inactive
same,Potency,[8],inactive
same,outcome,[9],inactive
same,Potency,[10],23.7 µM (active)
same,max response,[11],-57.5%
same,Potency,[13],inactive
same,Potency,[16],inactive
c1ccc(OCc2ccc(CCCN3CCOCC3)cc2)cc1,Potency,[1],inactive
same,Potency,[4],inactive
same,Potency,[5],inactive
same,Potency,[6],inactive
same,Potency,[7],inactive
same,max response,[9],-18%
same,max response,[10],1.82%
same,max response,[11],2.12%
same,Potency,[13],inactive
same,Potency,[14],inactive
same,Potency,[15],inactive
O=C(Nc1ccc(Oc2ccc(Cl)cc2)c(Cl)c1)c1cc(I)cc(I)c1O,Potency,[1],inactive
same,Potency,[2],inactive
same,Potency,[3],inactive
same,Potency,[4],inactive
same,Potency,[5],inactive
same,Potency,[6],inactive
same,max response,[9],-12.5%
same,max response,[10],1.19%
same,max response,[12],0.252%
same,Potency,[13],inactive
same,Potency,[14],inactive
same,Potency,[15],inactive
same,Potency,[16],inactive
CCN(CC)CCOc1ccc(C(O)(Cc2ccc(Cl)cc2)c2ccc(C)cc2)cc1 (stereo unspecified),Potency,[7],10 µM (active)
same,Potency,[8],6.01 µM (active)
same,Potency,[17],9.44 µM (active)
same,Potency,[11],16.4 µM (active)
same,Potency,[16],7.5 µM (active)
O=C(CCCN1CCC(O)(c2ccc(Br)cc2)CC1)c1ccc(F)cc1,Potency,[3],0.398 µM (active)
same,Potency,[4],inactive
same,Potency,[5],3.16 µM (active)
same,Potency,[8],1.44 µM (active)
same,max response,[9],2.7%
same,max response,[10],-2.82%
same,max response,[11],3.87%
same,Potency,[14],inactive
same,Potency,[15],inactive
same,Potency,[16],inactive
O=c1c(-c2ccccc2)c1-c1ccccc1,Potency,[2],12 µM (active)
same,Potency,[4],11.2 µM (active)
same,Potency,[7],10 µM (active)
same,Potency,[8],15.1 µM (active)
same,Potency,[17],23.7 µM (active)
same,Potency,[14],inactive
same,Potency,[15],26.6 µM (active)
same,Potency,[16],13.3 µM (active)
COc1cc(C=C2CCC/C(=C\c3ccc(O)c(OC)c3)C2=O)ccc1O,Potency,[9],15 µM (active)
same,Potency,[12],16.8 µM (active)
same,Potency,[13],26.6 µM (active)
same,Potency,[15],4.22 µM (active)
same,Potency,[16],2.99 µM (active)
C=C1C[C@H]2[C@@H]3C=C(C)C4=CC(=O)CC[C@]4(C)[C@H]3CC[C@]2(C)[C@@]1(OC(C)=O)C(C)=O,max response,[9],1.09%
same,max response,[10],-2.22%
same,max response,[12],-3.66%
same,Potency,[13],inactive
same,Potency,[14],inactive
same,Potency,[15],inactive
COc1ccc(CCN2CCC(Nc3nc4ccccc4n3Cc3ccc(F)cc3)CC2)cc1,Potency,[1],6.31 µM (active)
same,Potency,[2],6.75 µM (active)
same,Potency,[3],4.47 µM (active)
same,Potency,[4],3.98 µM (active)
same,Potency,[5],2.51 µM (active)
same,Potency,[6],3.98 µM (active)
same,Potency,[7],2.82 µM (active)
same,Potency,[8],3.01 µM (active)
same,Potency,[17],9.44 µM (active)
same,Potency,[12],4.73 µM (active)
same,Potency,[13],23.7 µM (active)
same,Potency,[16],13.3 µM (active)
